Laboratory results reported in PubChem BioAssay (EPA / NIEHS).
Where a structure was tested more than once in an assay, its records may differ in their call. Active and inactive are the calls of the source. Rule for the calls: active = hit-call score of the fitted dose curve at least 0.9, where 1 is the maximum; inactive = score below 0.9.

Experiment: ATG_SREBP_CIS: Attagene CIS-FACTORIAL HepG2 Assay for human Sterol Regulatory Element Binding (SREBP) (AID 2282962)
Details: HepG2 Attagene cis-factorial SREBP reporter, mRNA; actives raise or lower the signal
Procedure: ATG_CIS is a cell-based, multiplexed-readout assay that uses HepG2, a human liver cell line, with measurements taken at 24 hours after chemical dosing in a 24-well plate.ATG_SREBP_CIS is one of 52 assay component(s) measured or calculated from the ATG_CIS assay. It is designed to make measurements of mRNA induction, a form of inducible reporter, as detected with fluorescence intensity signals by Reverse transcription polymerase chain reaction (RT-PCR) and Capillary electrophoresis technology.Data from the assay component ATG_SREBP_CIS was analyzed into 1 assay endpoint. This assay endpoint, ATG_SREBP_CIS, was analyzed with bidirectional fitting relative to DMSO as the negative control and baseline of activity. Using a type of inducible reporter, measures of mRNA for gain or loss-of-signal activity can be used to understand the reporter gene at the transcription factor-level as they relate to the gene SREBF1. Furthermore, this assay endpoint can be referred to as a primary readout, because this assay has produced multiple assay endpoints where this one serves a reporter gene function. To generalize the intended target to other relatable targets, this assay endpoint is annotated to the dna binding intended target family, where the subfamily is basic helix-loop-helix leucine zipper.
Human liver HepG2 cells are transiently transfected with multiple reporter transcription units (MRTUs) in 6-well plates using FuGene 6 reagent (Roche; 3 ml FuGene/1 mg DNA). The MRTU constructs are regulated by a cis-regulating element (promoter). […] A major difference between the CIS and TRANS system is that in CIS activities of endogenous TFs are measured, whereas the TRANS assay evaluates changes in activities of exogenous, chimeric NR-Gal4 proteins. […] At the end of 24 hour incubation, total RNA was isolated using TriZol reagent (Invitrogen). The isolated RNA is then reverse-transcribed using oligo(dT) primer and Mo-MLV reverse transcriptase (Invitrogen) with DNAse I (Ambion) treatment for 30 min. The one-tenth of the produced cDNA was amplified by PCR using Taq DNA polymerase (Invitrogen) and two reporter sequence-specific primers. The PCR products were fluorescently labeled by primer extension with 6-arboxyfluorescein (6-FAM) 5'-labeled reporter sequence-specific primer (2 min at 95 C, 20 s at 68 C and 10 min at 72 C) and these products were digested with 5U of HpaI (New England Biolabs) for 2h at 37 C. The fragments were purified using Qiaquick PCR columns (Qiagen), analyzed on an ABI 3130xL genetic analyzer (Applied Biosystems) with peak positions identified by using a set of X-rhodamine (ROX)-labeled MapMarker1000 molecular weight standards (BioVentures). The raw capillary electrophoresis data was processed using Attagraph software (Attagene).

Structure (SMILES) | outcome | AC50
COc1nc(NC(C)C)nc(NC(C)C)n1 | inactive | –
CCCC1COC(Cn2cncn2)(c2ccc(Cl)cc2Cl)O1 (stereo not given) | inactive | 15.9 µM (active)
COC(=O)C(C)Oc1ccc(Oc2ccc(Cl)cc2Cl)cc1 (stereo not given) | inactive | –
CS/C(C)=N/OC(=O)N(C)SN(C)C(=O)O/N=C(\C)SC | inactive | –
CCc1nn(C)c(C(=O)NCc2ccc(C(C)(C)C)cc2)c1Cl | inactive | –
COC(=O)N(OC)c1ccccc1COc1ccn(-c2ccc(Cl)cc2)n1 | inactive | –
OC(c1ccc(Cl)cc1)(c1cncnc1)c1ccccc1Cl (stereo not given) | inactive | –
CCOP(=S)(OCC)SCn1c(=O)oc2cc(Cl)ccc21 | inactive | –
CCCCNC(=O)n1c(NC(=O)OC)nc2ccccc21 | inactive | –
C#CCOS(=O)OC1CCCCC1Oc1ccc(C(C)(C)C)cc1 (stereo not given) | inactive | –
COP(N)(=O)SC (stereo not given) | inactive | –
CCON=C(CC)C1=C(O)CC(c2c(C)cc(C)cc2C)CC1=O (stereo not given) | inactive | –
COP(=S)(OC)Oc1nc(Cl)c(Cl)cc1Cl | – | 32 µM (active)
CN(C)C(=S)SSC(=S)N(C)C | inactive | –
CC(C)C1(C)N=C(c2nc3ccccc3cc2C(=O)O)NC1=O (stereo not given) | inactive | –
COC(=O)C=C(C)OP(=O)(OC)OC | inactive | –
O=C(Nc1ccccc1)Nc1ccnc(Cl)c1 | – | 13.1 µM (active)
COC(=O)c1ccccc1C(=O)OC | inactive | –

Structure (SMILES) | outcome | AC50
COc1nc(C)nc(NC(=O)NS(=O)(=O)c2ccccc2Cl)n1 | inactive | –
CO/C=C(/C(=O)OC)c1ccccc1Oc1cc(Oc2ccccc2C#N)ncn1 | inactive | 32.4 µM (active) [middle of 4 runs]
O=C(O)COc1nc(Cl)c(Cl)cc1Cl | inactive | –
Oc1ccccc1-c1ccccc1 | inactive | 150 µM (active)
CCOC(=O)C(Cl)Cc1cc(-n2nc(C)n(C(F)F)c2=O)c(F)cc1Cl (stereo not given) | inactive | –
O=C(O)c1nc(Cl)ccc1Cl | inactive | –
Fc1ccc(Oc2ccnc3cc(Cl)cc(Cl)c23)cc1 | inactive | –
Cc1cc(Cl)ccc1OCC(=O)O | inactive | –
COc1nc(C)nc(NC(=O)NS(=O)(=O)c2ccccc2CCC(F)(F)F)n1 | inactive | –
CCCCOC(=O)c1ccccc1C(=O)OCCCC | inactive | 75.8 µM (active)
CCCCC(CC)COC(=O)c1ccccc1C(=O)OCC(CC)CCCC (stereo not given) | inactive | –
Cc1ccc(-c2c(Cl)nc(C#N)n2S(=O)(=O)N(C)C)cc1 | inactive | –
CCNc1nc(Cl)nc(NC(C)C)n1 | inactive | –
N#CC(CCc1ccc(Cl)cc1)(Cn1cncn1)c1ccccc1 (stereo not given) | – | 8.22 µM (active)
CNC(=O)ON=CC(C)(C)SC | inactive | –
CON(C)C(=O)Nc1ccc(Cl)c(Cl)c1 | inactive | –
Cc1c(F)c(F)c(COC(=O)C2C(/C=C(\Cl)C(F)(F)F)C2(C)C)c(F)c1F (stereo not given) | inactive | –
CNC(=S)S | inactive | –
